This note sets out measurements from publication PMC7862700, “An all-to-all approach to the identification of sequence-specific readers for epigenetic DNA modifications on cytosine”.

What all share (experiment): DAPPL (digital affinity profiling via proximity ligation, sequencing); 10 mM Tris-HCl pH 7.5, 50 mM NaCl, 1 mM DTT, 4% glycerol, room temperature, 30 min; GST-TFs on glutathione beads, 16-mer random dsDNA library, 0.1% formaldehyde crosslink after washing; high values mean tight binding
Conditions in all cases: protein: recombinant; tags: N-terminal GST; dsDNA, one strand shown

One assay has as its target T1, ELF3 (Homo sapiens, UniProt P78545 1-371).
T1 sequence: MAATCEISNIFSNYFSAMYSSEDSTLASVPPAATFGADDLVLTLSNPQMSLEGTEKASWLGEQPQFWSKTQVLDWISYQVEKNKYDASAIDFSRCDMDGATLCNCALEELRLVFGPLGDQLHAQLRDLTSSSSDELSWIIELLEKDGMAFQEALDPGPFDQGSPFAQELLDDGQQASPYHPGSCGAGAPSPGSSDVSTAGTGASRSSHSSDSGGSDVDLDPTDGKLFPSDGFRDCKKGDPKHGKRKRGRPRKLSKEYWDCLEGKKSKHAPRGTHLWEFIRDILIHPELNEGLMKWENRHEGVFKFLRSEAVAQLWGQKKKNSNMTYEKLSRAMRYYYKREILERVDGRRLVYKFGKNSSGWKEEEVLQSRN
An outline of the steps:
(§1)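 Binding signal is each hexamer's read frequency for a factor divided by its frequency in the tag-only sample. The factors were GST-fused human transcription factors from yeast, captured on glutathione beads, DNA-barcoded and pooled with that sample. Pools were incubated with 200 nmole of a random double-stranded 16-mer DNA library in Tris/NaCl/DTT/glycerol buffer at room temperature for 30 min, then washed, crosslinked with 0.1% formaldehyde, proximity-ligated with BsaI/T4 ligase (1 h, 37 °C), PCR-amplified and sequenced on an Illumina NextSeq500.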

In a further assay the target is T2, ETS2 (Homo sapiens, UniProt P15036 1-469).
T2 sequence: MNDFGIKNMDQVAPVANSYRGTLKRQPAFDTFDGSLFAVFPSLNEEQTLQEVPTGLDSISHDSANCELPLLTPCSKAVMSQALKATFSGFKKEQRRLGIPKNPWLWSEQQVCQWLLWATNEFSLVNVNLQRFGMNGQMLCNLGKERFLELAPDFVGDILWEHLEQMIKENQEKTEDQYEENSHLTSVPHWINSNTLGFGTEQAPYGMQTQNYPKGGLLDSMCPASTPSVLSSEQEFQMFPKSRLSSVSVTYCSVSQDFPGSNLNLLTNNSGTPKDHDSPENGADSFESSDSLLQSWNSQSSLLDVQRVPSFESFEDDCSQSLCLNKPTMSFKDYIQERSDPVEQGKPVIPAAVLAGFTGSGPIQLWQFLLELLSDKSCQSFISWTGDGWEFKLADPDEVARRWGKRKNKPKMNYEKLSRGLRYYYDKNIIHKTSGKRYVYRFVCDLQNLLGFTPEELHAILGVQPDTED
The procedure, abridged: as §1

Another assay concerns the target T3, SPDEF (Homo sapiens, UniProt O95238 1-335).
T3 sequence: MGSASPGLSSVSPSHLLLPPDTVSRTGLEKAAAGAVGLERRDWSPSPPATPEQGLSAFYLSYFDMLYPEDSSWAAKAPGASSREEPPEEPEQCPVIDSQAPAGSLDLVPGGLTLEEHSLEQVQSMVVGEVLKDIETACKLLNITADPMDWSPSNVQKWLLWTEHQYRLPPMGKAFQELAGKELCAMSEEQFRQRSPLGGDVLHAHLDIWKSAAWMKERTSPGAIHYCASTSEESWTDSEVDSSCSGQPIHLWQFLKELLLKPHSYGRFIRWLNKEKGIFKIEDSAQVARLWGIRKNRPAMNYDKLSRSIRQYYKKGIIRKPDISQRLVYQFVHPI
An outline of the steps:
as §1

Another assay addresses T4, ELF5 (Homo sapiens, UniProt Q9UKW6-2 1-255).
T4 sequence: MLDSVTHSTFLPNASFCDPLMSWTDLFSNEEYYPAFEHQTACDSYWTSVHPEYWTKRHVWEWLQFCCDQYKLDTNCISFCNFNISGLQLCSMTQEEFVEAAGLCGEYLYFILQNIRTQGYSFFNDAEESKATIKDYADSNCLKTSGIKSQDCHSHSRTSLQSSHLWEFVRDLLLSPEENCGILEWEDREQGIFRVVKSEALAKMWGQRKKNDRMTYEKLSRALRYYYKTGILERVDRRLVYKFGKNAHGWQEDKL
The procedure, abridged:
as §1

The next assay deals with T5, ETV3 (Homo sapiens, UniProt P41162-2 1-143).
T5 sequence: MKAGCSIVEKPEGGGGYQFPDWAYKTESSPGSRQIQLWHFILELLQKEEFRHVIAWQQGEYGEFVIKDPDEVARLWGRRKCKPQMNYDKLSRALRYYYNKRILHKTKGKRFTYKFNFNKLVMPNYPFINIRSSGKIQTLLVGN
An outline of the steps: as §1

In the next assay the target is T6, ETV3L (Homo sapiens, UniProt Q6ZN32 1-361).
T6 sequence: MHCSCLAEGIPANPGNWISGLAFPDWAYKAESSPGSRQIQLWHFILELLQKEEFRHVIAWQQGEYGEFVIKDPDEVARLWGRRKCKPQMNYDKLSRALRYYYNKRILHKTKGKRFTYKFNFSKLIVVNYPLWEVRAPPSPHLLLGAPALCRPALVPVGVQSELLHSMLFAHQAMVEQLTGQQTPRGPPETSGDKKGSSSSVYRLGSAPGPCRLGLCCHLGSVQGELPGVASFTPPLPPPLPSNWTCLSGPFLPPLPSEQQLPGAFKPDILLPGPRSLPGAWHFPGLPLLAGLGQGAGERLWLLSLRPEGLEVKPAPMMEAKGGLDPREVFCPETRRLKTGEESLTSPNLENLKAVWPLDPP
The procedure, abridged:
as §1

The next assay deals with T7, GABPA (Homo sapiens, UniProt Q06546 1-454).
T7 sequence: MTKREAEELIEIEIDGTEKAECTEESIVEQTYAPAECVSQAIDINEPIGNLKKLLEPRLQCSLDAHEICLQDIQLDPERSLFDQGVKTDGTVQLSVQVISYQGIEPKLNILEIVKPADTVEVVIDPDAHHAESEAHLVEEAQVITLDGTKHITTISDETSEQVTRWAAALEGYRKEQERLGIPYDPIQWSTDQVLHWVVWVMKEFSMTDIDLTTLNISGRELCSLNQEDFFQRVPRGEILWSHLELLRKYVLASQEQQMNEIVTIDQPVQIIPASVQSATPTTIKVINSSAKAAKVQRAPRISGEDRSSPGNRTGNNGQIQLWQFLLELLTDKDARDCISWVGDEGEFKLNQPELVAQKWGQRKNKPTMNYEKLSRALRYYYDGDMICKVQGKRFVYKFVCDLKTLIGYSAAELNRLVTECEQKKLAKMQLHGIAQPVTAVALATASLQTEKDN
An outline of the steps:
as §1

In another assay the target is SPIB (Homo sapiens, UniProt Q01892 1-262). An outline of the steps: as §1
For the next assay, the target named is CRX (Homo sapiens, UniProt O43186 1-299). An outline of the steps:
as §1

Another assay addresses T8, ERG (Homo sapiens, UniProt P11308 1-479).
T8 sequence: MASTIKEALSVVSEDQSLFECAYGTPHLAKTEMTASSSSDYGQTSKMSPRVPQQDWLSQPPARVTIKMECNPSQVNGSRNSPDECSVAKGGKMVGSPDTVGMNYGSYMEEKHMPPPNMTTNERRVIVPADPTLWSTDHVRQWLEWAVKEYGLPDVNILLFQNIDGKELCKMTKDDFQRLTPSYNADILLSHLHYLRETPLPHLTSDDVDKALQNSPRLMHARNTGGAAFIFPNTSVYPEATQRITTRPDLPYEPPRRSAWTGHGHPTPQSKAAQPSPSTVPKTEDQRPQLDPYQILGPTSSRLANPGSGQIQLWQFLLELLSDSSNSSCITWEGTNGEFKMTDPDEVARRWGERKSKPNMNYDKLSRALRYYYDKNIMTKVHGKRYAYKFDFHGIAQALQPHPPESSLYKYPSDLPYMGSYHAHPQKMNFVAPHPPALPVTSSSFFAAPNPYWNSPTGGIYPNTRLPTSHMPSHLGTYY
The procedure, abridged: as §1

The next assay has as its target T9, FEV (Homo sapiens, UniProt Q99581 1-238).
T9 sequence: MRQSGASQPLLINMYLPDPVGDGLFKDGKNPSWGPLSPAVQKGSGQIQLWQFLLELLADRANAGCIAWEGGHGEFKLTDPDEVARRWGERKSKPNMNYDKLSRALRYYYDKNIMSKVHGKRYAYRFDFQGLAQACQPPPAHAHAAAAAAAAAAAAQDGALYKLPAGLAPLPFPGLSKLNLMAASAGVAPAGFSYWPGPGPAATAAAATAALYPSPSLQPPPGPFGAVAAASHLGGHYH
The procedure, abridged: as §1

The next assay concerns the target SPI1 (Homo sapiens, UniProt P17947 1-270). An outline of the steps: as §1
Another assay has as its target ELF1 (Homo sapiens, UniProt P32519 1-619). An outline of the steps: as §1
In the next assay the target is T10, EHF (Homo sapiens, UniProt Q9NZC4 1-300).
T10 sequence: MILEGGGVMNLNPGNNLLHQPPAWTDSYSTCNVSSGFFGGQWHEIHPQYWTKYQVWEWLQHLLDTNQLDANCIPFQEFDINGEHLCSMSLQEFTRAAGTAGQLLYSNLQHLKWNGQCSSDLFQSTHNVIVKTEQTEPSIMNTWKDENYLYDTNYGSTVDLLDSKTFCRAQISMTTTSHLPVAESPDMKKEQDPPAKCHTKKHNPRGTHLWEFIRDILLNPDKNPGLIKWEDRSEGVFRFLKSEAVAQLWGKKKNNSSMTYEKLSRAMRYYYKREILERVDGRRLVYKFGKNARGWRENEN
The procedure, abridged: as §1

The next assay deals with T11, ERF (Homo sapiens, UniProt P50548 1-548).
T11 sequence: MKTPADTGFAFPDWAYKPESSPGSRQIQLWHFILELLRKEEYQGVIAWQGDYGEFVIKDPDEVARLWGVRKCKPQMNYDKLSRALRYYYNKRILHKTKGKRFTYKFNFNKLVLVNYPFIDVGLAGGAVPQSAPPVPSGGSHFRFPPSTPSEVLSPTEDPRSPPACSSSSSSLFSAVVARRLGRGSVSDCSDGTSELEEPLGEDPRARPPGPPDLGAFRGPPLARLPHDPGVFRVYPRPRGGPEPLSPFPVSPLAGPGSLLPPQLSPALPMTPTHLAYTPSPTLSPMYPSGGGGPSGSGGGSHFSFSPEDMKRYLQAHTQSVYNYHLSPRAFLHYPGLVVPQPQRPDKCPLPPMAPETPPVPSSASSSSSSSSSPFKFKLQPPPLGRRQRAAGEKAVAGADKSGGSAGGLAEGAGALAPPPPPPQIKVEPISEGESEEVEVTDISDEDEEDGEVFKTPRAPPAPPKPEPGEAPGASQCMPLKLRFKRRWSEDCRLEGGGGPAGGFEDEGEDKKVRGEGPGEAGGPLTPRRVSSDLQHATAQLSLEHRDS
An outline of the steps: as §1

A further assay has as its target ETV6 (Homo sapiens, UniProt P41212 1-452). The procedure, abridged: as §1

Sequence of CRX (O43186 whole entry): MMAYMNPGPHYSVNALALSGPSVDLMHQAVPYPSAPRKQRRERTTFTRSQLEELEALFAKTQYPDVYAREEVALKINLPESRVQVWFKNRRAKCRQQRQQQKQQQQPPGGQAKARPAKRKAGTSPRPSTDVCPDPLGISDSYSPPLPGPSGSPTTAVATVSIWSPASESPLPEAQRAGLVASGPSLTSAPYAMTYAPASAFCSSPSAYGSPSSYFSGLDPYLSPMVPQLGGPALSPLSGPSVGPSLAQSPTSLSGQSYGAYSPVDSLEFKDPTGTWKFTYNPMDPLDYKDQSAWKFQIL
Sequence of ELF1 (P32519 whole entry): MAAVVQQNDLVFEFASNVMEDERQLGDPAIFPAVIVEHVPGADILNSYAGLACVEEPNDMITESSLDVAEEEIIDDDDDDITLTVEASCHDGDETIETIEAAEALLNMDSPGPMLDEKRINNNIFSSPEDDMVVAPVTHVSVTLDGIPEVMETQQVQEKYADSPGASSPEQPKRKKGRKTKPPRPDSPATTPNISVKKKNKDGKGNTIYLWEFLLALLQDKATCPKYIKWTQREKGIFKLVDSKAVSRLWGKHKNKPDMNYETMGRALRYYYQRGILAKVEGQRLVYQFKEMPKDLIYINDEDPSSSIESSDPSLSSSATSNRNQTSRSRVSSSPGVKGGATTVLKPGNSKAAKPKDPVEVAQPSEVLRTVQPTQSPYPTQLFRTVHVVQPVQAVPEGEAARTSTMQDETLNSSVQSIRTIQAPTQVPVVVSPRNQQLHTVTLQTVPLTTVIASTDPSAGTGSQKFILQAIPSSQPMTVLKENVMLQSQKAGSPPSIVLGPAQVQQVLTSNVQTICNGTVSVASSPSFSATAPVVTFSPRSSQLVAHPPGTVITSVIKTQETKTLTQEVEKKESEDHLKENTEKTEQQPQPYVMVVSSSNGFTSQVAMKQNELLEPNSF
Sequence of SPIB (Q01892 whole entry): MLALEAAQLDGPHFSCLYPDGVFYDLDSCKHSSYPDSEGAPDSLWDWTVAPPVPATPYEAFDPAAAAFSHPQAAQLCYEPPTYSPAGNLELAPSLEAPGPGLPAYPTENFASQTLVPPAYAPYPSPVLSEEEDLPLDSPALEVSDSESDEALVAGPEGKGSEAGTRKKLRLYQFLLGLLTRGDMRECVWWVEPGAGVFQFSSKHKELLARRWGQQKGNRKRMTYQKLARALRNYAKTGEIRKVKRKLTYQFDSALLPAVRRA
Sequence of ETV6 (P41212 whole entry): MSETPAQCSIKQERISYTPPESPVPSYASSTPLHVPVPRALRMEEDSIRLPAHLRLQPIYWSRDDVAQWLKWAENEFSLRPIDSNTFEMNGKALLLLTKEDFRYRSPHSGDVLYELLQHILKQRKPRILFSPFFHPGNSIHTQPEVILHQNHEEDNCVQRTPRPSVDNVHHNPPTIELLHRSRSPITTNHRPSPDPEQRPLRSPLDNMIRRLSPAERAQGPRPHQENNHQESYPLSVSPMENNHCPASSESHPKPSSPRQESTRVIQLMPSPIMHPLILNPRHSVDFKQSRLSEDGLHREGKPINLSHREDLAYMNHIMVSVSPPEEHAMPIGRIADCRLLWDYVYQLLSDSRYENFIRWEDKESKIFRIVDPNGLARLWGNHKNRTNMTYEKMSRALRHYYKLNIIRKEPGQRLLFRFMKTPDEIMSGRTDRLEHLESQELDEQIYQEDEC

As to CGCGGA, the binding signal in the assay with ELF3 was 1.07 fold enrichment (6-mer frequency, TF over GST control); with ETS2, 1 fold enrichment (6-mer frequency, TF over GST control); with SPDEF, 1.03 fold enrichment (6-mer frequency, TF over GST control); with ELF5 it was 1.03 fold enrichment (6-mer frequency, TF over GST control); with ETV3 it was 1.01 fold enrichment (6-mer frequency, TF over GST control).
On to TGACAG, for which the binding signal in the assay with ELF3 was 1.09 fold enrichment (6-mer frequency, TF over GST control); with ETV3L, 1 fold enrichment (6-mer frequency, TF over GST control).
As to CCAAAG, the binding signal with GABPA is 1.01 fold enrichment (6-mer frequency, TF over GST control); in the assay with SPIB, 1.01 fold enrichment (6-mer frequency, TF over GST control); with CRX it was 1.05 fold enrichment (6-mer frequency, TF over GST control).
In the case of GGATTG, in the assay with CRX, the binding signal was 1.12 fold enrichment (6-mer frequency, TF over GST control).
The same measure, in the same setting: with GGGATA the figure was 1.04 fold enrichment (6-mer frequency, TF over GST control).
On to AGGATA, for which the binding signal was 1.06 fold enrichment (6-mer frequency, TF over GST control) with ERG; 1.01 fold enrichment (6-mer frequency, TF over GST control) with FEV; 1.14 fold enrichment (6-mer frequency, TF over GST control) with CRX; 1.31 fold enrichment (6-mer frequency, TF over GST control) in the assay with SPDEF; 1.17 fold enrichment (6-mer frequency, TF over GST control) with ELF5; 1.06 fold enrichment (6-mer frequency, TF over GST control) with ETV3.
Take AAGGGA: the binding signal is 1.07 fold enrichment (6-mer frequency, TF over GST control) in the assay with SPI1 and 1.03 fold enrichment (6-mer frequency, TF over GST control) with ELF3.
Turning to ATTGGA, the binding signal in the assay with CRX was 1.03 fold enrichment (6-mer frequency, TF over GST control).
For the sequence TGTCGC, the binding signal in the assay with ELF1 is 1.04 fold enrichment (6-mer frequency, TF over GST control); in the assay with EHF it was 1.03 fold enrichment (6-mer frequency, TF over GST control); with SPI1, 1.02 fold enrichment (6-mer frequency, TF over GST control); with FEV, 1.02 fold enrichment (6-mer frequency, TF over GST control); with ELF3 it was 1.08 fold enrichment (6-mer frequency, TF over GST control); with ERF, 1.04 fold enrichment (6-mer frequency, TF over GST control). Moreover, the binding signal was 1.04 fold enrichment (6-mer frequency, TF over GST control) with ELF5 and 1.01 fold enrichment (6-mer frequency, TF over GST control) with ETV6.
With GATCAG, the binding signal with CRX is 1.08 fold enrichment (6-mer frequency, TF over GST control).
Same read-out and setting: to GCATAA belongs 1.15 fold enrichment (6-mer frequency, TF over GST control).
